What all share (experiment): DAPPL (digital affinity profiling via proximity ligation, sequencing); 10 mM Tris-HCl pH 7.5, 50 mM NaCl, 1 mM DTT, 4% glycerol, room temperature, 30 min; GST-TFs on glutathione beads, 16-mer random dsDNA library, 0.1% formaldehyde crosslink after washing; high values mean tight binding
One experiment has as its target T1, FLI1 (Homo sapiens, UniProt Q01543 1-452).
T1 sequence: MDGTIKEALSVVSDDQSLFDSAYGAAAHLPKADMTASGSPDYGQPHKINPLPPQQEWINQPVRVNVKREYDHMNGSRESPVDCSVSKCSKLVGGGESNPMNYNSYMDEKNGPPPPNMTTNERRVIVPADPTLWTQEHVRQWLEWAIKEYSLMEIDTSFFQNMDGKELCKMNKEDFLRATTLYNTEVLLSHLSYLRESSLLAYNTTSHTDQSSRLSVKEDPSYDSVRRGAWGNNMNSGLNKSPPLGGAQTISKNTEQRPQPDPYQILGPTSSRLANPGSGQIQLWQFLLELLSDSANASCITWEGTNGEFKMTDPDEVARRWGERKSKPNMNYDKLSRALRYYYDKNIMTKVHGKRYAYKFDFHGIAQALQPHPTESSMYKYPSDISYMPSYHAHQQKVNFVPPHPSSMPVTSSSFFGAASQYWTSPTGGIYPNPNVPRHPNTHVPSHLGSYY
The conditions noted are these: protein: recombinant; tags: N-terminal GST; dsDNA, one strand shown. The gist of the method: (§1)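 In yeast, human transcription factors were expressed with a GST fusion, then pulled down on glutathione beads and given DNA barcodes. Pooled with a tag-only sample, they were exposed to 200 nmole of a 16-mer random double-stranded DNA library (Tris/NaCl/DTT/glycerol buffer, room temperature, 30 min), washed, crosslinked with 0.1% formaldehyde, proximity-ligated using BsaI/T4 ligase for 1 h at 37 °C, PCR-amplified and read on an Illumina NextSeq500. Each hexamer's frequency of reads for a factor, divided by the matching frequency for the tag-only sample, gives the binding signal.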

The target in the next experiment is T2, ELK1 (Homo sapiens, UniProt P19419 1-428).
T2 sequence: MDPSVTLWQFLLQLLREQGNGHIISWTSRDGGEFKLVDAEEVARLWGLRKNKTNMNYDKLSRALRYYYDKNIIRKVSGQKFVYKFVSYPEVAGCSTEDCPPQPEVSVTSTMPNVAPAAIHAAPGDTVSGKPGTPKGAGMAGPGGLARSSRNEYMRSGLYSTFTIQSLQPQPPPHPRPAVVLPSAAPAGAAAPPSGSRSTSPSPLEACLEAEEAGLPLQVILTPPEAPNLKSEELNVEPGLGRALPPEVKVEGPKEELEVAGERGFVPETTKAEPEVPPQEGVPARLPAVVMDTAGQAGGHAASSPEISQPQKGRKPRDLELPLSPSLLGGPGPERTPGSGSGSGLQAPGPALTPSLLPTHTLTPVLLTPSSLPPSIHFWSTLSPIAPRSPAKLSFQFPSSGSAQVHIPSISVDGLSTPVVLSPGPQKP
The note with it: protein: recombinant; tags: N-terminal GST; dsDNA, one strand shown. In a few lines:
as §1

The target in a further experiment is T3, GABPA (Homo sapiens, UniProt Q06546 1-454).
T3 sequence: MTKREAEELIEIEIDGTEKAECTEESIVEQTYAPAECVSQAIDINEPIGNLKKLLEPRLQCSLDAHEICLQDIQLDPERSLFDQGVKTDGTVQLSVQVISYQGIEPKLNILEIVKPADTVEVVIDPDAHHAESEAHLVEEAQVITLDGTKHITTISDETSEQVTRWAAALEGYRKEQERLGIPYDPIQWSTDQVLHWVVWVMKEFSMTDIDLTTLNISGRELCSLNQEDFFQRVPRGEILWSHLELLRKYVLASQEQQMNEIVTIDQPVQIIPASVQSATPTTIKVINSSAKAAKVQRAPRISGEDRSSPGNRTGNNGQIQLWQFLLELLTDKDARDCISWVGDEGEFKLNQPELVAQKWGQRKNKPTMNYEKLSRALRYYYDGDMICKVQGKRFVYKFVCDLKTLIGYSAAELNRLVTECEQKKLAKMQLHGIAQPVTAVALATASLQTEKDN
The conditions noted are these: protein: recombinant; tags: N-terminal GST; dsDNA, one strand shown. The gist of the method: as §1

A further experiment addresses T4, ERG (Homo sapiens, UniProt P11308 1-479).
T4 sequence: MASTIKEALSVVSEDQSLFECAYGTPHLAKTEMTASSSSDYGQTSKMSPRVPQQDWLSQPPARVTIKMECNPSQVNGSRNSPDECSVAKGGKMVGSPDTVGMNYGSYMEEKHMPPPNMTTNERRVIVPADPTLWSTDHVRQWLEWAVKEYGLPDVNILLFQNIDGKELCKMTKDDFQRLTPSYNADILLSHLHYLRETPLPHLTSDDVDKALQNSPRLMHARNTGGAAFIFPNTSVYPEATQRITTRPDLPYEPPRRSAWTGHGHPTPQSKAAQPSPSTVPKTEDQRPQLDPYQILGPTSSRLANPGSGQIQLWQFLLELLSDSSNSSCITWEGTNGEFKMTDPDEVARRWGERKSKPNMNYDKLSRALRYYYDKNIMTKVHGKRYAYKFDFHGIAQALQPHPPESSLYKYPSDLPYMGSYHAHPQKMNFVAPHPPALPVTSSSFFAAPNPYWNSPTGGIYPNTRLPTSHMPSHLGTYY
The conditions noted are these: protein: recombinant; tags: N-terminal GST; dsDNA, one strand shown. In a few lines: as §1

The target in the next experiment is ELF1 (Homo sapiens, UniProt P32519 1-619). The conditions noted are these: protein: recombinant; tags: N-terminal GST; dsDNA, one strand shown. The gist of the method:
as §1

Another experiment concerns the target T5, EHF (Homo sapiens, UniProt Q9NZC4 1-300).
T5 sequence: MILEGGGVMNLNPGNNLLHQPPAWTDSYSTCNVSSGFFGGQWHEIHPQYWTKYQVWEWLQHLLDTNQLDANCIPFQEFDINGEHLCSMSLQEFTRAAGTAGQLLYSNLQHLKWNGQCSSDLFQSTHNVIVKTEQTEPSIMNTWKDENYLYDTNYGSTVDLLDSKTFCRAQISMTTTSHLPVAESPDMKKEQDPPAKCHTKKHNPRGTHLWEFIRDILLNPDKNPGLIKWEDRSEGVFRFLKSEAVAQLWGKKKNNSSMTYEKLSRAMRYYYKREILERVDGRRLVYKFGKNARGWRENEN
The conditions noted are these: protein: recombinant; tags: N-terminal GST; dsDNA, one strand shown. The gist of the method: as §1

Another experiment concerns the target SPI1 (Homo sapiens, UniProt P17947 1-270). The conditions noted are these: protein: recombinant; tags: N-terminal GST; dsDNA, one strand shown. The gist of the method:
as §1

A further experiment concerns the target SPIB (Homo sapiens, UniProt Q01892 1-262). The note with it: protein: recombinant; tags: N-terminal GST; dsDNA, one strand shown. In a few lines: as §1
A further experiment concerns the target T6, ELK3 (Homo sapiens, UniProt P41970 1-407).
T6 sequence: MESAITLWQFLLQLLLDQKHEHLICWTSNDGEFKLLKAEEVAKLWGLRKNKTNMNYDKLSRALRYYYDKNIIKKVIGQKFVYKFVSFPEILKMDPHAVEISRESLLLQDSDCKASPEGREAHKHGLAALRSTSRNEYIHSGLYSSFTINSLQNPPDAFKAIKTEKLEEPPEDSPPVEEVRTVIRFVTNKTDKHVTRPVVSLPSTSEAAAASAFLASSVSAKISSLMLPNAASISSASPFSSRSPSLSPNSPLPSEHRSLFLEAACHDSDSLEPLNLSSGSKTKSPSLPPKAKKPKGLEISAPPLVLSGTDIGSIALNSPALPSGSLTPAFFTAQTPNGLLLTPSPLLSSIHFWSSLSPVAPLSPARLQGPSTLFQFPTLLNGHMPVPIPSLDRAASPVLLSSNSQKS
The conditions noted are these: protein: recombinant; tags: N-terminal GST; dsDNA, one strand shown. In a few lines: as §1

In the next experiment the target is T7, FEV (Homo sapiens, UniProt Q99581 1-238).
T7 sequence: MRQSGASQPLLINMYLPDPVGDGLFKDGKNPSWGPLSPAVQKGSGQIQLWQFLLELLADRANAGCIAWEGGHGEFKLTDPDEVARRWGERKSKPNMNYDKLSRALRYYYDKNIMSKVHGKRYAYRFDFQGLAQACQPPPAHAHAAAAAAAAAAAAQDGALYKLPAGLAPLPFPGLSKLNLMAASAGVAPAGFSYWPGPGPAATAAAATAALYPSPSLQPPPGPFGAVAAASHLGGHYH
The conditions noted are these: protein: recombinant; tags: N-terminal GST; dsDNA, one strand shown. The gist of the method: as §1

The next experiment deals with ETV5 (Homo sapiens, UniProt P41161 1-510). The note with it: protein: recombinant; tags: N-terminal GST; dsDNA, one strand shown. The gist of the method:
as §1

The target in another experiment is HSF1 (Homo sapiens, UniProt Q00613 1-529). The note with it: protein: recombinant; tags: N-terminal GST; chain copies: 3; dsDNA, one strand shown. The gist of the method: as §1
Sequence of HSF1 (Q00613 whole entry): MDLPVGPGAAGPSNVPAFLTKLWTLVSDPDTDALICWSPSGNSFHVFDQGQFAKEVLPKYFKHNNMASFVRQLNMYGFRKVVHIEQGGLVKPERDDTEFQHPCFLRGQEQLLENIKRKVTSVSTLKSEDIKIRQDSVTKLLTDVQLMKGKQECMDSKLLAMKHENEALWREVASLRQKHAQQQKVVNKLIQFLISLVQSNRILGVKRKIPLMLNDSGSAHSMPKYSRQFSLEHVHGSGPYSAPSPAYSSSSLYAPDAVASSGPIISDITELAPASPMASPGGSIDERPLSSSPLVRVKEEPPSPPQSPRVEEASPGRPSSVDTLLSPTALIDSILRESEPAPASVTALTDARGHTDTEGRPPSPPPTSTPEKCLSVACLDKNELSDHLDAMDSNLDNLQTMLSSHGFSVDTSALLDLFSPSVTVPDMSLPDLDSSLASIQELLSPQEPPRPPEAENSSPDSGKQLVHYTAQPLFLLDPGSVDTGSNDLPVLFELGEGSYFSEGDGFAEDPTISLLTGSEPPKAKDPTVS
The target of a further experiment is T8, SPIC (Homo sapiens, UniProt Q8N5J4 1-248).
T8 sequence: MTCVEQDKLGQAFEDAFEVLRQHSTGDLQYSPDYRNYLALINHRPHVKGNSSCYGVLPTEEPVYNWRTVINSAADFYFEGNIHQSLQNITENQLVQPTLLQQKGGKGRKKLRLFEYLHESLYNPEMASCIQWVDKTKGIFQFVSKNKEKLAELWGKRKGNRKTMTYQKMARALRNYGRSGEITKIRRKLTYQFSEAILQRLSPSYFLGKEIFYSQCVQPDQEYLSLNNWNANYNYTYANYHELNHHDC
The conditions noted are these: protein: recombinant; tags: N-terminal GST; dsDNA, one strand shown. The gist of the method:
as §1

The target of the next experiment is ELF4 (Homo sapiens, UniProt Q99607 1-663). The note with it: protein: recombinant; tags: N-terminal GST; dsDNA, one strand shown. In a few lines: as §1
Sequence of ELF4 (Q99607 whole entry): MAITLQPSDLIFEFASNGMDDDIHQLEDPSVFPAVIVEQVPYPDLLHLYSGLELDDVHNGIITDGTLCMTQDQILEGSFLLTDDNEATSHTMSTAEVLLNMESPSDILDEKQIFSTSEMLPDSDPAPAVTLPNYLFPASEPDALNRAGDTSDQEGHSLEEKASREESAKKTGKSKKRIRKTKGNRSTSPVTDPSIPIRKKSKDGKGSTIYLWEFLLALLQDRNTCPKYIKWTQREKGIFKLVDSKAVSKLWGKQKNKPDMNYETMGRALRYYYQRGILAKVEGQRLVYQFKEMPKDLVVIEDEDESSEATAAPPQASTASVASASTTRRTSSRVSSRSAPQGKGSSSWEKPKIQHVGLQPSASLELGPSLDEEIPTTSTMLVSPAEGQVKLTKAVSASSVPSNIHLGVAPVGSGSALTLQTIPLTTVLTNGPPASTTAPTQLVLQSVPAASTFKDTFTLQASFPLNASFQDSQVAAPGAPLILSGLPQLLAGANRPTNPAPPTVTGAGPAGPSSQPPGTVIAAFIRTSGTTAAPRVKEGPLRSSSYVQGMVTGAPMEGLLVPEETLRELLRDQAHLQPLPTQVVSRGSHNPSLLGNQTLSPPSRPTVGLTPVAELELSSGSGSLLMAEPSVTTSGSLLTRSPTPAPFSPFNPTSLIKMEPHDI
The target in a further experiment is T9, ELK4 (Homo sapiens, UniProt P28324-2 1-405).
T9 sequence: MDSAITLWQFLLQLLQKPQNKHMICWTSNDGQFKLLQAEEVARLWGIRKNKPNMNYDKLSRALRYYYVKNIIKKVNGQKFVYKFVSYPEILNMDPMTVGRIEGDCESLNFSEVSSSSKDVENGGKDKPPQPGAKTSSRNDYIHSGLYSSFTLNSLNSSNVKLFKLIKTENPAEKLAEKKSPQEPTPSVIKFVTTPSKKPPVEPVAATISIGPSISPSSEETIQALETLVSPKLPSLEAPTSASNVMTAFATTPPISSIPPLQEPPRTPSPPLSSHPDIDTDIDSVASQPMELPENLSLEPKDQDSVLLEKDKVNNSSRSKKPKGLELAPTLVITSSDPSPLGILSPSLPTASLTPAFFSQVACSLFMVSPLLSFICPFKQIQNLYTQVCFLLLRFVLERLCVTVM
The conditions noted are these: protein: recombinant; tags: N-terminal GST; dsDNA, one strand shown. In a few lines:
as §1

The next experiment addresses T10, ETV2 (Homo sapiens, UniProt O00321 1-342).
T10 sequence: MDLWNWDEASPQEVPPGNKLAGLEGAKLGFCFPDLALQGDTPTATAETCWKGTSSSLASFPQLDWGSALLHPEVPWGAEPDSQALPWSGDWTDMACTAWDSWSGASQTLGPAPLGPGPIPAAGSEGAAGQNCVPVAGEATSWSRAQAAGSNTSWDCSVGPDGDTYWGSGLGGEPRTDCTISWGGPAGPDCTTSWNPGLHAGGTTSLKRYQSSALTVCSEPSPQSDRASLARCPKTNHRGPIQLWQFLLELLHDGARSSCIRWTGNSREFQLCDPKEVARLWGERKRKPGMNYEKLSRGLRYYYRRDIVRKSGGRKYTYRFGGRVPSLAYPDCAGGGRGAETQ
The note with it: protein: recombinant; tags: N-terminal GST; dsDNA, one strand shown. In a few lines:
as §1

The target of another experiment is T11, ELF3 (Homo sapiens, UniProt P78545 1-371).
T11 sequence: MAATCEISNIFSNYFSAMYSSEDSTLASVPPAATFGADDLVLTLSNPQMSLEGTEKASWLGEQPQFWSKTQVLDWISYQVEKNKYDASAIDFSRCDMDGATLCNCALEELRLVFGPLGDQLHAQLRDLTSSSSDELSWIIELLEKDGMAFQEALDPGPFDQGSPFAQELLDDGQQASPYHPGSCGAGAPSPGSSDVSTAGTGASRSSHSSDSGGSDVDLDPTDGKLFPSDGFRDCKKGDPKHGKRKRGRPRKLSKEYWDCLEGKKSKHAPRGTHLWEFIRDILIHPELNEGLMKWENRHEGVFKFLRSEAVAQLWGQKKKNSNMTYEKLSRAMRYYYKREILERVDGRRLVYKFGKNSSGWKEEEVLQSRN
The conditions noted are these: protein: recombinant; tags: N-terminal GST; dsDNA, one strand shown. In a few lines:
as §1

The target of a further experiment is CRX (Homo sapiens, UniProt O43186 1-299). The note with it: protein: recombinant; tags: N-terminal GST; dsDNA, one strand shown. In a few lines:
as §1

In the next experiment the target is ETV1 (Homo sapiens, UniProt P50549 1-477). The conditions noted are these: protein: recombinant; tags: N-terminal GST; dsDNA, one strand shown. The gist of the method:
as §1

This passage reports binding signal results from publication PMC7862700, “An all-to-all approach to the identification of sequence-specific readers for epigenetic DNA modifications on cytosine”.

Sequence of ETV1 (P50549 whole entry): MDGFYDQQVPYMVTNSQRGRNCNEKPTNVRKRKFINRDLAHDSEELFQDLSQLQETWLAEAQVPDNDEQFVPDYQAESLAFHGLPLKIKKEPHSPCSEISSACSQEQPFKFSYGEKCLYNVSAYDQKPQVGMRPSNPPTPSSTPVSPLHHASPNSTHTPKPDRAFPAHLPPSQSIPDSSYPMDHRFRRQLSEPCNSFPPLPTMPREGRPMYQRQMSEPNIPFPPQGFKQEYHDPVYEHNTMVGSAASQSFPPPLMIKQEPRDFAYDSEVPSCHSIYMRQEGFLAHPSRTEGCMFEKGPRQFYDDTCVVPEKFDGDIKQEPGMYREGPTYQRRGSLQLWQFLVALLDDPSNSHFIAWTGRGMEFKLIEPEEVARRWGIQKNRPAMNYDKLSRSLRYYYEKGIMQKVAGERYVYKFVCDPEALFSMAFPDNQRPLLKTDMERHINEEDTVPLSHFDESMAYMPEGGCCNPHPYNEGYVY
Sequence of ELF1 (P32519 whole entry): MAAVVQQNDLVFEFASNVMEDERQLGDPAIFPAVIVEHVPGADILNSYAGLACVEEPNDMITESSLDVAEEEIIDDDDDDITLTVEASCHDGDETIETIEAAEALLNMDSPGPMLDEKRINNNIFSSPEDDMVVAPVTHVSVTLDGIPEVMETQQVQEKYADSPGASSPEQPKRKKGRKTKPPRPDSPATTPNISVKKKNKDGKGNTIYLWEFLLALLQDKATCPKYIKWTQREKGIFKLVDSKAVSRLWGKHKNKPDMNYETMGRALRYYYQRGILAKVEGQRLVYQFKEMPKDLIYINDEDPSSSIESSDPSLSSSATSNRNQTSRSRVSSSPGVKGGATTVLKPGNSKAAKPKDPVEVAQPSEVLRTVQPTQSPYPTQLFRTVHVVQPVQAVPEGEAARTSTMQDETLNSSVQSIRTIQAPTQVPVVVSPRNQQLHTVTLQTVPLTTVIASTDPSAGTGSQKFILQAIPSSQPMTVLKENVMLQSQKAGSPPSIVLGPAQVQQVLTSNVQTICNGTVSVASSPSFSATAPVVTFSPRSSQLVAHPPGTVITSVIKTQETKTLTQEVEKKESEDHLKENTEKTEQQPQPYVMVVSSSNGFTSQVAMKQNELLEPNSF
Sequence of CRX (O43186 whole entry): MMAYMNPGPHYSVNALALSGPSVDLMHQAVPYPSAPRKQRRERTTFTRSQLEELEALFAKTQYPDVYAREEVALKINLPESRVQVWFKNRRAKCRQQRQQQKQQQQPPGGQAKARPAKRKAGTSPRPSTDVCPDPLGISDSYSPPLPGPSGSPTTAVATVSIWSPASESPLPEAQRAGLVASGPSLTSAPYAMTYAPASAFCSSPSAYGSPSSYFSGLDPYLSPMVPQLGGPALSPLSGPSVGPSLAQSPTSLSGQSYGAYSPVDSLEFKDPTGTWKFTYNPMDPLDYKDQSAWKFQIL
Sequence of SPIB (Q01892 whole entry): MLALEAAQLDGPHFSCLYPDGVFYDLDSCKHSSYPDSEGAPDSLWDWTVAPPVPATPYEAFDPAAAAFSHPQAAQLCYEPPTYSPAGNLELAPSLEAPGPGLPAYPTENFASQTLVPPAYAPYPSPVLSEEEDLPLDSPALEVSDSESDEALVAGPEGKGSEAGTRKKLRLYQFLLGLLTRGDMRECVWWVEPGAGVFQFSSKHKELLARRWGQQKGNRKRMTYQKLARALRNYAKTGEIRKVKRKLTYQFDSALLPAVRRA
Sequence of ETV5 (P41161 whole entry): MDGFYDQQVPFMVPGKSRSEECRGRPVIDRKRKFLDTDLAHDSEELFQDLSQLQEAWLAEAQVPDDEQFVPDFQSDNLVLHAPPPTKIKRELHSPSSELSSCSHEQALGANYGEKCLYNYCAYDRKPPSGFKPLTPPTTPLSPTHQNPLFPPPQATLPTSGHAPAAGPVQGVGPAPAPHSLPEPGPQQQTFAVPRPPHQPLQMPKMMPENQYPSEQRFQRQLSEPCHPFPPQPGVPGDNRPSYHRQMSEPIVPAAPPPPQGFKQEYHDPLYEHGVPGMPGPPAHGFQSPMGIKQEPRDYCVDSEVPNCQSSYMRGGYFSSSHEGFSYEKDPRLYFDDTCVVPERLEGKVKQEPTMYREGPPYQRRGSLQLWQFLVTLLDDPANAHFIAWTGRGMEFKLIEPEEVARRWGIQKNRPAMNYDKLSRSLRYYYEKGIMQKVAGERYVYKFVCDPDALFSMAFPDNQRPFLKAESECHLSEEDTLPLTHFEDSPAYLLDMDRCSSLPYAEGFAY

As to CCTTAT, the binding signal is 1.53 fold enrichment (6-mer frequency, TF over GST control) with FLI1; 1.34 fold enrichment (6-mer frequency, TF over GST control) with ELK1; 1.48 fold enrichment (6-mer frequency, TF over GST control) with GABPA; 1.45 fold enrichment (6-mer frequency, TF over GST control) in the experiment with ERG; 1.39 fold enrichment (6-mer frequency, TF over GST control) with ELF1; 1.57 fold enrichment (6-mer frequency, TF over GST control) with EHF. Moreover, the binding signal is 1.6 fold enrichment (6-mer frequency, TF over GST control) with SPI1; 1.49 fold enrichment (6-mer frequency, TF over GST control) in the experiment with SPIB; 1.28 fold enrichment (6-mer frequency, TF over GST control) with ELK3; 1.4 fold enrichment (6-mer frequency, TF over GST control) in the experiment with FEV; 1.41 fold enrichment (6-mer frequency, TF over GST control) with ETV5; 1.35 fold enrichment (6-mer frequency, TF over GST control) in the experiment with HSF1. Moreover, the binding signal with SPIC is 1.33 fold enrichment (6-mer frequency, TF over GST control); with ELF4, 1.47 fold enrichment (6-mer frequency, TF over GST control); with ELK4 it was 1.45 fold enrichment (6-mer frequency, TF over GST control); with ETV2 it was 1.39 fold enrichment (6-mer frequency, TF over GST control); with ELF3, 1.37 fold enrichment (6-mer frequency, TF over GST control); with CRX, 1.77 fold enrichment (6-mer frequency, TF over GST control). Besides, the binding signal with ETV1 is 1.62 fold enrichment (6-mer frequency, TF over GST control).
